Assay outcomes: PubChem, National Center for Advancing Translational Sciences (NCATS)
HT1080-NT tox = kills 2HG-producing HT-1080-NT fibrosarcoma cells | AID 686970 | HT-1080-NT fibrosarcoma viability, CellTiter-Glo ATP luminescence, 48 h | 360,000 compounds, 1.6% hits | Potency, µM (series often up to 46.1 µM), for inactives: top-dose activity, negative = less viability, most hits filed as cytotoxic;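 further: NT is the 2HG producing partner of a matched IDH1 knockdown line; 0% = DMSO-treated cells and -100% = media-only wells without cells; nearly all actives have a fitted effect of over 55% in size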
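A 48-hour cytotoxicity screen used HT-1080-NT cells plated 2 hours before compound delivery. ATP-based CellTiter-Glo luminescence measured viability, normalized to DMSO and no-cell controls.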
SW480 rerep = inducers of DNA re-replication in SW480 colon cancer cells. SW480 DNA re-replication, Hoechst DNA content imaging, 48 h. Potency, µM (top dose mostly 46.1 µM), inactives show top-dose re-replication activation, actives largely listed as activators. 340,000 compounds, 1.8% hits; further: % of control where 0% means no effect; nearly all actives have a fitted effect of over 55% in size
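DNA re-replication was detected as more nuclei of elevated Hoechst intensity after 48 hr exposure to compound (23 nL pinned per well of 250 cells).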
HT1080 IDH1KD tx = HT-1080 IDH1 knockdown cell toxicity (counter line); HT-1080 IDH1 knockdown viability, ATP luminescence, 48 h; Potency, µM (doses to about 46.1 µM), inactives show top-dose activity, negative = toxicity, usual class: cytotoxic; 360,000 compounds, 2% hits; AID 686971;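 further: 0% = DMSO wells and -100% = cell-free medium wells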
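Cytotoxicity counter-line: IDH1KD HT-1080, 48 h, CellTiter-Glo. Curves classed by r2, magnitude and activity.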
KB-3-1 cytotox = kills parental KB-3-1 adenocarcinoma cells; KB-3-1 viability, CellTiter-Glo ATP luminescence, 72 h; Potency, µM (titrated, usually from 46.1 µM), usual class: cytotoxic; 400,000 compounds, 1.4% hits; AID 1347075; further: on the % scale 0 is the no-effect control and ±100 the full control effect; nearly all actives have a fitted effect of over 60% in size
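72 h, 37 °C compound treatment of KB-3-1 parental cells; CellTiter-Glo added, 10 min, luminescence read. Data corrected against DMSO-only plates and normalized before curve fitting.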
MCF10A rereplic = DNA re-replication induction in MCF 10a cells; Potency, µM (highest dose often 46.1 µM), inactives show at the top dose activity, positive = re-replication, most hits filed as activators; MCF 10A DNA re-replication, Hoechst nuclear intensity, 48 h; 350,000 compounds, 2.9% hits; further: % of control where 0% means no effect; nearly all actives have a fitted effect of over 50% in size
KB-V1 MDR tox = kills drug-selected multidrug resistant KB-V1 cells; Potency, µM (series often up to 46.1 µM), hits mostly cytotoxic; 400,000 compounds, 3.4% hits; KB-V1 MDR cells viability, CellTiter-Glo, 72 h; AID 1347076; further: on the % scale 0 is the no-effect control and ±100 the full control effect; nearly all actives have a fitted effect of over 60% in size
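Potencies derive from concentration-effect curves fitted to normalized luminescence (CellTiter-Glo) of KB-V1 cells treated for 72 h at 37 degrees C in phenol-red-free DMEM containing 10% FBS.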
Starred values were filed as active, the others as inactive; [ ] = dose if it differs, or a comment. In the library only some 7.9% were active in any assay of this set; here they are far more common. The call rests on the fitted dose curve; in most records, active means well fitted curve in the direction sought with a large enough effect; inconclusive means small, poorly fitted or top-dose-only effect, or another doubt; inactive means no such curve, though single readings can be large; an effect the other way counts as inactive or inconclusive. Potency means the concentration at half of the fitted maximal effect.

For COc1ccccc1NC(=O)CSc1nc(O)c(Cc2ccccc2)c(=O)[nH]1 the results were HT1080-NT tox 5.3%, SW480 rerep -1.5%, HT1080 IDH1KD tx 5.5%[9.24 µM], KB-3-1 cytotox inactive, MCF10A rereplic -9.7% and KB-V1 MDR tox inactive.
Screening CC1(C(=O)Nc2cccc(Oc3ccccc3)c2)Cc2c(-c3ccccc3)ccnc2O1 (centres undefined) returned HT1080-NT tox inconclusive, HT1080 IDH1KD tx inconclusive, KB-3-1 cytotox inconclusive and KB-V1 MDR tox inactive.
`Cc1ccccc1C(=O)c1cccn1CC(=O)NCCN1CCN(c2cccc(C)c2C)CC1` gave HT1080-NT tox 23.1µM*, SW480 rerep inconclusive, HT1080 IDH1KD tx 20.6µM*, KB-3-1 cytotox inconclusive, MCF10A rereplic inconclusive and KB-V1 MDR tox inactive.
`Cc1cccc(NC(=O)N[C@@H](C)C(=O)O)c1` gave HT1080-NT tox 2.6%, SW480 rerep -4.3%, HT1080 IDH1KD tx 6.6%, KB-3-1 cytotox inactive, MCF10A rereplic 0.5% and KB-V1 MDR tox inactive.
For COc1cccc(NS(=O)(=O)c2ccc(OC)c(OC)c2)c1 the results were HT1080-NT tox -1.3%, SW480 rerep 1.0%, HT1080 IDH1KD tx -3.6%, KB-3-1 cytotox inactive, MCF10A rereplic 4.6% and KB-V1 MDR tox inconclusive.
O=c1[nH]ncc(N/N=C\c2cccs2)c1Cl was read as HT1080-NT tox -4.1%, SW480 rerep -8.6%, HT1080 IDH1KD tx -10.5%, KB-3-1 cytotox inconclusive, MCF10A rereplic 9.3% and KB-V1 MDR tox 3.26µM*.
`CCc1nn(C(C)C(=O)N2CCN(c3cccc(C(F)(F)F)c3)CC2)c(=O)c2cc3occc3n12` (centres undefined) gave KB-3-1 cytotox 13µM* and KB-V1 MDR tox 8.2µM*.
For CCn1c(C)c(C2=CCN(S(=O)(=O)c3ccccc3)CC2)c2ccccc21 the results were HT1080-NT tox -5.8%, SW480 rerep inconclusive, HT1080 IDH1KD tx -6.5%, KB-3-1 cytotox inconclusive, MCF10A rereplic inconclusive and KB-V1 MDR tox 10.3µM*.
For COc1ccc(-c2c(C#N)c(N)nc3c2CCCCCC3)cc1OC the results were HT1080-NT tox 14.0%, SW480 rerep 13.5%, HT1080 IDH1KD tx 7.4%, KB-3-1 cytotox inactive, MCF10A rereplic 9.9% and KB-V1 MDR tox inactive.
CCN(CC)S(=O)(=O)c1ccc(S(=O)(=O)Nc2cc3c(cc2C(C)=O)OCO3)cc1 was read as HT1080-NT tox -1.3%, SW480 rerep -5.8%, HT1080 IDH1KD tx 4.2%[9.24 µM], KB-3-1 cytotox inactive, MCF10A rereplic 8.3% and KB-V1 MDR tox inactive.
`CC1(c2ccc3ccccc3c2)NC(=O)N(CC(=O)N2CCN(Cc3ccccc3)CC2)C1=O` (centres undefined) gave HT1080-NT tox 5.8µM*, SW480 rerep inconclusive, HT1080 IDH1KD tx -17.5%, KB-3-1 cytotox inconclusive, MCF10A rereplic inconclusive and KB-V1 MDR tox inactive.
`CCc1ncc(CN2CCCC(C(=O)Nc3cccc(-c4ccc(F)cc4)c3)C2)cn1` (centres undefined) gave HT1080-NT tox -11.5%, SW480 rerep 10.1%, HT1080 IDH1KD tx -1.4%, KB-3-1 cytotox inactive, MCF10A rereplic 12.6% and KB-V1 MDR tox inconclusive.
Screening COc1ccc(-c2csc(NC(=S)NC(=O)/C=C/c3ccccc3)n2)cc1Br returned HT1080-NT tox -15.9%, SW480 rerep -3.6%, HT1080 IDH1KD tx -18.7%, KB-3-1 cytotox inconclusive, MCF10A rereplic 19.4% and KB-V1 MDR tox 11.6µM*.
`Cn1c(=NC(=O)C2CCCCC2)sc2cc([N+](=O)[O-])ccc21` gave HT1080-NT tox 20.6%, SW480 rerep -2.3%, HT1080 IDH1KD tx 16.3%, KB-3-1 cytotox inactive, MCF10A rereplic -17.5% and KB-V1 MDR tox inactive.
`COc1cc(CN(CCN(C)C)Cc2ccccc2)ccc1OCc1ccccc1` gave HT1080-NT tox 23.1µM*, SW480 rerep inconclusive, HT1080 IDH1KD tx 20.6µM*, KB-3-1 cytotox inconclusive, MCF10A rereplic inconclusive and KB-V1 MDR tox inconclusive.
`C#CCn1cc(C=C2C(=O)c3ccccc3C2=O)c2ccccc21` gave HT1080-NT tox -5.5%, SW480 rerep inconclusive, HT1080 IDH1KD tx 2.8%, KB-3-1 cytotox inactive, MCF10A rereplic 15.0% and KB-V1 MDR tox inactive.
`CCOC(=O)CSC1=C(C#N)C(c2ccccc2OC)CC(=O)N1` (centres undefined) gave HT1080-NT tox inconclusive, SW480 rerep 18.4µM*, HT1080 IDH1KD tx 18.4µM*, KB-3-1 cytotox inconclusive, MCF10A rereplic 5.17µM* and KB-V1 MDR tox inconclusive.
Cn1nc(C(C)(C)C)cc1C(=O)NCc1cc(F)cc2c1OCOC2 was read as HT1080-NT tox inconclusive, SW480 rerep -1.5%, HT1080 IDH1KD tx 10.3µM*, KB-3-1 cytotox inconclusive, MCF10A rereplic 0.1% and KB-V1 MDR tox inconclusive.
`CCCCOc1ccc(Br)cc1/C(C)=N/NC1=NCCN1` gave HT1080-NT tox 8.2µM*, SW480 rerep inconclusive, HT1080 IDH1KD tx 6.51µM*, KB-3-1 cytotox 4.11µM*, MCF10A rereplic 10.3µM* and KB-V1 MDR tox 5.8µM*.
`CN/N=C(\Cc1nc2ccccc2[nH]1)c1ccc([N+](=O)[O-])cc1` gave HT1080-NT tox -7.6%, SW480 rerep -3.3%, HT1080 IDH1KD tx -12.9%, KB-3-1 cytotox inactive, MCF10A rereplic 5.6% and KB-V1 MDR tox inactive.
O=C(NCc1ccccn1)c1ccc2c(c1)N(Cc1ccccc1)CCS2 was read as HT1080-NT tox -14.7%, SW480 rerep -4.4%, HT1080 IDH1KD tx -27.7%, KB-3-1 cytotox inactive, MCF10A rereplic 7.2% and KB-V1 MDR tox inactive.
`CS(=O)(=O)N(CC(=O)Nc1ccc(S(=O)(=O)N2CCOCC2)cc1)c1ccccc1Br` gave HT1080-NT tox -1.8%, SW480 rerep 1.9%, HT1080 IDH1KD tx 2.0%, KB-3-1 cytotox inactive, MCF10A rereplic -3.7% and KB-V1 MDR tox inactive.
`COC(=O)C1=C(C)NC(C)=C(C(=O)OCC(C)C)C1c1ccccc1[N+](=O)[O-]` (centres undefined) gave HT1080-NT tox 16.4µM*, SW480 rerep inconclusive, HT1080 IDH1KD tx 25.9µM*, KB-3-1 cytotox inactive, MCF10A rereplic 26.6µM* and KB-V1 MDR tox 3.66µM*.
Screening Cc1cc(C(=O)CCl)c(C)n1CCc1ccccc1 returned HT1080-NT tox 13µM*, SW480 rerep inconclusive, HT1080 IDH1KD tx inconclusive, KB-3-1 cytotox inconclusive, MCF10A rereplic -8.1% and KB-V1 MDR tox inconclusive.
Screening CSc1cccc(CN2CCCC(C(=O)Nc3cccc(-n4cccn4)c3)C2)c1 (centres undefined) returned HT1080-NT tox -10.5%, SW480 rerep 16.4µM*, HT1080 IDH1KD tx -8.1% and MCF10A rereplic inconclusive.
Screening CCOC(=O)N1CCN(c2cc(N)c([N+](=O)[O-])cc2F)CC1 returned HT1080-NT tox -0.4%, SW480 rerep -12.0%, HT1080 IDH1KD tx -24.8%, KB-3-1 cytotox inactive, MCF10A rereplic -1.2% and KB-V1 MDR tox 23.1µM*.
